Screens (PubChem)
In the library only some 9% were active in any assay of this set; here they are far more common.
PLK1 PBD inh = inhibitors of human PLK1 polo-box domain binding; AID 720504; Potency, µM, for inactives: max response, negative = inhibition, actives largely listed as inhibitors; Plk1 PBD binding of FITC phosphopeptide, fluorescence polarization; 2.8% of 360,000 active; also: series mostly up to about 57 µM; % is scaled to controls: 0 for no effect and ±100 for the full control effect; nearly all actives have a fitted effect of over 65% in size
12-LOX inh = blocks human arachidonate 12S-lipoxygenase | 1.1% of 580,000 active | purified 12hLO, xylenol orange hydroperoxide absorbance | AID 1671190 | P18054 | Potency, µM (top dose mostly 108 µM), for inactives: at the top dose activity change, negative = inhibition, usual class: inhibitors; also: % is scaled to controls: 0 for no effect and ±100 for the full control effect
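Hydroperoxide product was detected by ferrous iron/xylenol orange as the 573 to 405 nm absorbance ratio. Arachidonic acid at 40 uM (final) was turned over for 30 min at room temperature by 150 nM human 12hLO, pH 7.0 Hepes buffer, after 15 min compound preincubation.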
HP1b binding inh = inhibitors of HP1-beta chromodomain binding to methylated histone tails. Potency, µM (titrated, usually from 114 µM), inactives show top-dose activity change, negative = inhibition, hits mostly inhibitors. AlphaScreen HP1-beta / biotin-H3K9me3 peptide binding. P83916. 0.56% of 390,000 active; also: nearly all actives have a fitted effect of over 70% in size
Target sequence (P83916 whole entry, looked up): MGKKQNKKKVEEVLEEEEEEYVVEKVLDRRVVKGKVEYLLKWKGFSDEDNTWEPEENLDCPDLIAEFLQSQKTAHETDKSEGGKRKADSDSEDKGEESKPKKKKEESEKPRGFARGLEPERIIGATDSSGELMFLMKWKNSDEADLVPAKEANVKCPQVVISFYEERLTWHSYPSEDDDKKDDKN
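AlphaScreen: HP1-beta (50 nM) preformed 30 min with biotin-H3(1-18)K9me3 peptide (50 nM) in PBS pH 7.4, 0.01% Tween-20. Compound added for 30 min at RT, then streptavidin donor/nickel chelate acceptor beads (10 ug/mL) for 30 min.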
BAZ2B inh = BAZ2B (human) inhibition; AlphaScreen BAZ2B-H3K14Ac peptide displacement; Potency, µM (highest dose often 114 µM), for inactives: at the top dose activity change, negative = inhibition, hits mostly inhibitors; 4.4% of 360,000 active; AID 504333; also: % is scaled to controls: 0 for no effect and ±100 for the full control effect; nearly all actives have a fitted effect of over 60% in size
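Multi-concentration screen (max 110 uM) measuring displacement of acetylated histone H3 peptide from BAZ2B by AlphaScreen, using 50 nM protein, 50 nM peptide and 10 ug/mL streptavidin donor plus Ni-chelate acceptor beads.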
JMJD2A Tudor inh = blocks the human JMJD2A Tudor domain | O75164 | 4.4% of 390,000 active | Potency, µM (series often up to 114 µM), for inactives: at the top dose activity change, negative = inhibition, hits mostly inhibitors | AlphaScreen JMJD2A-Tudor / H3K4me3 peptide binding; also: % is scaled to controls: 0 for no effect and ±100 for the full control effect; nearly all actives have a fitted effect of over 50% in size
G9a inh = G9a (human) methyltransferase inhibition. 8.8% of 350,000 active. Potency, µM (series often up to 102 µM), inactives show top-dose activity, negative = inhibition, most hits filed as inhibitors. G9a H3K9 monomethylation, AlphaScreen, 2 h; also: % is scaled to controls: 0 for no effect and ±100 for the full control effect; nearly all actives have a fitted effect of over 75% in size
Target sequence (Q96KQ7 913-1193 limits assumed): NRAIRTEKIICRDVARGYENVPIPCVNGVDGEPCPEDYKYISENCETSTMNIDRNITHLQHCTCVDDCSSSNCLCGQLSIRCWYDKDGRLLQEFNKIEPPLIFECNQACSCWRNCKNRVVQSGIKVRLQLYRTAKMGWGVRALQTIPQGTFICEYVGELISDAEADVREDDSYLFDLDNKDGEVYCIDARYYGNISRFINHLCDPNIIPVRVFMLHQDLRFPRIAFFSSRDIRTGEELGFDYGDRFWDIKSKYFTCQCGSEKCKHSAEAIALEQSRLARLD
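Signal arises when biotinylated H3K9 peptide, once monomethylated, bridges streptavidin donor and antibody-captured acceptor beads. Enzyme at 20 nM was preincubated 15 min with test compounds; peptide 500 nM and SAM 20 uM then reacted for 2 h.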
The depositor's hits bear a star; i = inactive; ? = inconclusive; nt = no result shown; [ ] = dose if it differs, or a comment. Calls follow the shape of the dose curve; as a rule, active = well fitted curve in the direction sought with a large enough effect; inconclusive = small, poorly fitted or top-dose-only effect, or another doubt; inactive = no such curve, though single readings can be large; an effect the other way counts as inactive or inconclusive. Potency is read from the fitted curve at half-maximal effect.

SMILES	PLK1 PBD inh	12-LOX inh	HP1b binding inh	BAZ2B inh	JMJD2A Tudor inh	G9a inh
CCOc1cc2c3c(c1)C1(C(=O)N3C(C)(C)CC2C)C(C#N)=C(N)N2C(=C1C#N)Nc1ccccc12 (configuration not stated)	-12%	-21%	7%	-37%	?	?
COc1cccc(-c2noc(N3CCCC3)n2)c1OC	nt	-6%	nt	nt	nt	nt
Nc1nccnc1C(=O)OCc1nc2sc3c(c2c(=O)[nH]1)CCCC3	-3%	12%	13%	-8%	-29%	9%[0.501 µM]
COc1ccc(CC(=O)Nc2sccc2C#N)cc1S(=O)(=O)N1CCOCC1	-9%	-4%	25%	-22%	-4%	40µM*
Cc1ccc(CNC(=O)c2ccc(S(=O)(=O)N3CCCCC3)cc2)cc1	-6%	-14%	22%	5%	-21%	-6%
C/C(=N\O)C(=O)C(CN1CCCCC1)CN1CCCCC1	?	0%	?	8%	-30%	0.89µM*
CC1(C)Oc2cc(N)c([N+](=O)[O-])cc2O1	-13%	?	-9%	-34%	-16%	?
COC(=O)c1cc(NS(=O)(=O)c2ccc(N3CCC(C)CC3)c([N+](=O)[O-])c2)cc(C(=O)OC)c1	-10%	-29%	50µM*	?	22µM*	?
CSc1ccccc1NC(=O)c1cnc2scc(C)n2c1=O	-16%	?	57%	16%	-13%	-5%
O=C(CN1C(=O)NC2(CCCCC2)C1=O)Nc1ccc(N2CCCCC2)cc1	4%	-7%	-23%	nt	-34%	nt
Cc1ccc(NC(=S)N2CCC(c3ccc(C)cc3)C2)cc1 (configuration not stated)	21µM*	?	-21%	1%	-25%	10µM*
O=C(CSc1ccsc1[N+](=O)[O-])N1CCN(c2ccccn2)CC1	?	-22%	-20%	?	?	45µM*
O=c1[nH]c2cc(Cl)c([N+](=O)[O-])nc2[nH]1	-15%	?	36%	1%	-23%	-22%
CNC(=S)NN(c1ccccc1)c1ccccc1	-9%	14%	22%	-30%	-12%	57%[59 µM]
COc1ccccc1CNC(=O)CN1C(=O)NC2(CCCCCCC2)C1=O	-4%	-2%	19%[57 µM]	nt	-2%	nt
O=C(CCS(=O)CCC(=O)NCc1ccccc1)NCc1ccccc1	-9%	28%	40%	-38%	-4%	50µM*
Cc1nc(-c2ccccn2)sc1C(=O)O	-7%	-30%	36%	?	-11%[57.1 µM]	-5%
O=C(COC(=O)CNC(=O)c1ccccc1)NCCc1ccccc1	-11%	8%	23%	1%	-7%	8%
Cc1cc(NC(=O)c2ccc3c(c2)C(=O)N(c2cccc(C)c2C)C3=O)no1	2%	i	19%	0%	-11%	90%
CC(=O)Nc1ccc(NC(=O)C(C)OC(=O)C2(c3ccc(Cl)cc3)CCCC2)cc1 (configuration not stated)	-4%	-19%	20%	-24%	-29%	50µM*
CNC(=O)c1cn2c(n1)CN(C(=O)c1ccccc1)CC2	nt	2%[12.5 µM]	nt	nt	nt	nt
CN1CCc2c(n(CC(O)CN3C(=O)c4ccccc4S3(=O)=O)c3ccccc23)C1=O (configuration not stated)	-2%	28%	16%	-5%	-30%	-27%[59 µM]
CCOc1ccccc1N1CCN(C(=S)NCc2ccco2)CC1	-12%	-12%	-32%	-34%	-34%	50µM*
COc1cc(NC(=O)c2ccc(S(=O)(=O)N(C)c3ccccc3OC)cc2)cc(OC)c1	4%	-21%	15%	nt	-17%	nt
Cc1csc(NC(=O)C2CCN(S(=O)(=O)c3ccccc3F)CC2)n1	-3%	-8%	31%	-19%	-2%	-4%
SMILES	PLK1 PBD inh	12-LOX inh	HP1b binding inh	BAZ2B inh	JMJD2A Tudor inh	G9a inh
COc1ccc(-c2cnc(SCC(=O)Nc3ccc4c(c3)OCO4)n2Cc2ccco2)cc1	-11%	0%	?	?	20µM*	25µM*
N=C1C=CC(=C(c2ccc(N)cc2)c2ccc(N)cc2)C=C1	5%	-21%	?	nt	7.1µM*	nt
COC(=O)c1ccc(-n2c(C)cc(C(=O)COC(=O)CNS(=O)(=O)c3ccc(C)cc3)c2C)cc1	0%	-10%	-13%	-34%	22µM*	?
COc1ccc(NC2CCCN(C(=O)c3ccc4[nH]c(C)c(C)c4c3)C2)cc1 (configuration not stated)	-3%	-9%	-14%	45µM*	?	40µM*
Cc1cc(Oc2ccc(Cl)cc2)nc(-c2ccccn2)n1	0%	136%	15%	-2%	-19%	18µM*
Oc1ccc(/C=N/NC(=S)NC2CC3CCC2C3)cc1 (configuration not stated)	5%	18µM*	6%	?	-35%	nt
CN(C(=O)COC(=O)CSc1ccc([N+](=O)[O-])cc1)C1CCS(=O)(=O)C1 (configuration not stated)	-12%	-14%	3%	10%	-17%	50µM*
O=C(COc1ccc(F)cc1)N(Cc1cccc(Br)c1)C1CCS(=O)(=O)C1 (configuration not stated)	24µM*	30%	-2%	-19%	?	40%
COc1cc(C2=N/C(=C\c3ccccc3)C(=O)O2)cc(OC)c1OC	nt	5%	nt	nt	nt	nt
Cn1c(=O)nc2n(Cc3ccccc3)c3ccccc3cc-2c1=O	-13%	?	14%	2%	-10%	8.9µM*
OC(CNCc1ccco1)Cn1c2ccc(Br)cc2c2cc(Br)ccc21 (configuration not stated)	-6%	6.3µM*	8%	-35%	-23%	-1%[59 µM]
COc1ccc(CC(=O)Nc2nc(-c3ccc(OC)c(OC)c3)cs2)cc1OC	-3%	-2%	-20%	?	?	-17%
CN1Cc2ccc(C(=O)Nc3ccccc3)cc2OCC1=O	nt	-14%[176 µM]	nt	nt	nt	nt
CC1=C(C(=O)N2CCOCC2)C(c2ccc(O)cc2)NC(=S)N1 (configuration not stated)	-8%	12%	31%	0%	-10%	?
CCOc1ccc(S(=O)(=O)NC(Cc2cnc[nH]2)C(=O)O)cc1 (configuration not stated)	-12%	-6%	-5%	-14%	16µM*	50µM*
CCN(CC)CCNC(=O)c1cc2c(-c3ccc(Cl)cc3)nn(C)c2s1	-6%	?	20%	2%	-13%	?
COc1cc(NC(=S)N2CCCC(CO)C2)c(OC)cc1Cl (configuration not stated)	?	-4%	4%	-5%	-6%	45µM*
Cc1ccccc1C(=O)Nc1sc(C)c(C)c1C(=O)c1ccccc1	21µM*	?	?	?	?	10µM*
CCN(CC)C1CC(=O)N(c2cccc(Cl)c2)C1=O (configuration not stated)	-16%	?	31%	-5%	-7%	8.9µM*
COc1ccc(NC(=O)COc2ccc(/C=C/c3cc[n+](C)cc3)cc2OC)cc1	1%	?	26%	-22%	?	-5%
CC1=Nc2cc(C(=O)NC3CCCC3)ccc2Sc2ccc(Cl)cc21	nt	-26%	-6%	-13%	-16%	-5%[59 µM]
COCCNC(=O)C(c1ccco1)N(C(=O)Cn1nnc2ccccc21)c1cc(C)ccc1C (configuration not stated)	3.4µM*	?	-11%	0%	-21%[11.4 µM]	-17%
CCN1CCN(C/C(C)=C/c2ccccc2)CC1	5%	?	23%	-6%	2%	-25%
